Results: the supplement of paper PMC11732987, “Enantioselective OTUD7B fragment discovery through chemoproteomics screening and high-throughput optimisation” (Communications Chemistry, 2025)

Assays:
Assay in all cases: log2 ratio of Biotin-Ahx-Ub-VS probe labelling (fragment/DMSO); higher = less target engagement (more negative = stronger competition), active = hit call of the paper (q ≤ 0.05, log2 ratio ≤ -1)
Details in all cases: compound concentration: 200 uM; treatment time: 3 h
ALG13 = target: T1, ALG13 (UniProt Q9NP73)
T1 sequence (whole entry): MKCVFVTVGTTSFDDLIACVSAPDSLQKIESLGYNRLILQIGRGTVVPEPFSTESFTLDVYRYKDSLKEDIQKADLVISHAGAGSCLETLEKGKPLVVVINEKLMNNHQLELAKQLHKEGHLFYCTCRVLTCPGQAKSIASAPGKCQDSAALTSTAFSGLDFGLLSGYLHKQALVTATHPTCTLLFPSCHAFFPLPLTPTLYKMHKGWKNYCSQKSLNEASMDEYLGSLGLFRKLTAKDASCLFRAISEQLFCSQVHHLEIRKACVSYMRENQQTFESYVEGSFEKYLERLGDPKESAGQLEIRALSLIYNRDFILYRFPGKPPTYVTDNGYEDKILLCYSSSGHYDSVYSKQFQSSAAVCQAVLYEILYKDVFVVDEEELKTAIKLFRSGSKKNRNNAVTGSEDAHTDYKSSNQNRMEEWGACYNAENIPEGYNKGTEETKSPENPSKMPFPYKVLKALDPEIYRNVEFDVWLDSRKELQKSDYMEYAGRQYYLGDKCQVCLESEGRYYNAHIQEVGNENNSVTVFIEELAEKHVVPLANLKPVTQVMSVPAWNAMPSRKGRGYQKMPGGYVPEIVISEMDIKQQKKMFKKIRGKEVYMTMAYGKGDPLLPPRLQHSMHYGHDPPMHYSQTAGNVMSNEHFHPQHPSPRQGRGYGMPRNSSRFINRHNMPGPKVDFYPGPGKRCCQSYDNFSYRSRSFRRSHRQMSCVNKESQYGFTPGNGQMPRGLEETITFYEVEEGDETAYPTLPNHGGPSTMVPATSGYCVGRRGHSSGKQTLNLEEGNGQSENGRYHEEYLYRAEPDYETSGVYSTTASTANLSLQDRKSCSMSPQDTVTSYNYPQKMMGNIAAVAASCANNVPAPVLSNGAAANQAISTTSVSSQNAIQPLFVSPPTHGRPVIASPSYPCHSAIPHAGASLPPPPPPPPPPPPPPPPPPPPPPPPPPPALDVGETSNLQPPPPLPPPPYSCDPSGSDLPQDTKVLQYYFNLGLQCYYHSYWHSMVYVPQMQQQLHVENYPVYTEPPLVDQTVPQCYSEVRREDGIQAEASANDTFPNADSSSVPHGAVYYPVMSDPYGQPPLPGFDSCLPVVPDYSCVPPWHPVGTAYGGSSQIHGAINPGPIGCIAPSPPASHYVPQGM
Summary of the method: (§1)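 HEK293T lysate (495 µg per sample, in Tris/CHAPS/IGEPAL buffer with protease inhibitors) was exposed in triplicate for 3 h to fragment at 200 µM or to vehicle, then to Biotin-Ahx-Ub-VS at 0.5 µM final for 1 h. Labelled DUBs were enriched on NeutrAvidin, digested with LysC and trypsin, and analysed by diaPASEF LC-MS/MS. Spectronaut label-free quantities were normalised to the global median, and values are average log2 ratios of fragment over vehicle from an unpaired t-test. Only proteins with ≥2 unique peptides were used.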

ATXN3 = ATXN3 (UniProt P54252)
Chain of ATXN3 (P54252 whole entry): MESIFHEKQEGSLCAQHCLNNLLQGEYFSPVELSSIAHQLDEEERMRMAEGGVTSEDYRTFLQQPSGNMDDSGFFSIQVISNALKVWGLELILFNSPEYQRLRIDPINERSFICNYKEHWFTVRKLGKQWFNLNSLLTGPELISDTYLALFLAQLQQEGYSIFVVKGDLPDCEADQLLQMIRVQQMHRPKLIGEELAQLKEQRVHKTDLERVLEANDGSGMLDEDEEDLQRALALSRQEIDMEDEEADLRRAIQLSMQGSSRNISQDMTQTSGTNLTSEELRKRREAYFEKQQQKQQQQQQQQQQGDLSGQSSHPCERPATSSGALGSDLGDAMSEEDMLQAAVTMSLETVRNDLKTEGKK
Summary of the method: as §1

BAP1 = target: T2, BAP1 (UniProt Q92560)
T2 sequence (whole entry): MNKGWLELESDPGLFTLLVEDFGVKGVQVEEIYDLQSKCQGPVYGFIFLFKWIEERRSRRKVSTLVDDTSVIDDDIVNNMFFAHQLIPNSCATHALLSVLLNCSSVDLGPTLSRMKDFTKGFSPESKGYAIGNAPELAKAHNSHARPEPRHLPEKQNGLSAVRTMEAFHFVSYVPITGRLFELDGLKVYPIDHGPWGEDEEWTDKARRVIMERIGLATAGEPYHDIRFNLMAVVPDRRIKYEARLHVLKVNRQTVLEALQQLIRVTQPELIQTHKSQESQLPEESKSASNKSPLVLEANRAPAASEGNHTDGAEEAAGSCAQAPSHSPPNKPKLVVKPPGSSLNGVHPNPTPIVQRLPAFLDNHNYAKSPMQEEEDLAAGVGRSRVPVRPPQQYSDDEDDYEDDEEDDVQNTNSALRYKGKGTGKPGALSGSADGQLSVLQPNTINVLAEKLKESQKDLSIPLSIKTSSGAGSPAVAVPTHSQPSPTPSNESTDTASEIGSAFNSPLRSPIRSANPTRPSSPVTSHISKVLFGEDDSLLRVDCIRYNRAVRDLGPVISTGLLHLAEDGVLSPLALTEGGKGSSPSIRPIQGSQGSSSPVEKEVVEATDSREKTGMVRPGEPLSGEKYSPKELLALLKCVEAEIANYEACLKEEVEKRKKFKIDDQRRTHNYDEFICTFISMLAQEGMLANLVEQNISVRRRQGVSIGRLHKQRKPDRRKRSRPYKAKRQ
Summary of the method: as §1

EIF3F = EIF3F (UniProt O00303)
Chain of EIF3F (O00303 whole entry): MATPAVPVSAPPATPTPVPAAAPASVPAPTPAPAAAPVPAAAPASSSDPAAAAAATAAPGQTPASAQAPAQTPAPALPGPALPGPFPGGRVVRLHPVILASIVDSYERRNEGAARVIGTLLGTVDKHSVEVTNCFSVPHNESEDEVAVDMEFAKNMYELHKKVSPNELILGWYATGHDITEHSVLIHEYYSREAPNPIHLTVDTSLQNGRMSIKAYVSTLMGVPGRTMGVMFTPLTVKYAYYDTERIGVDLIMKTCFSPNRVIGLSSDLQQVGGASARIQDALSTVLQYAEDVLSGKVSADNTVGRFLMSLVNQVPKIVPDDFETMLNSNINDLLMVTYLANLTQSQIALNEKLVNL
Summary of the method: as §1

EIF3H = EIF3H (UniProt O15372)
Chain of EIF3H (O15372 whole entry): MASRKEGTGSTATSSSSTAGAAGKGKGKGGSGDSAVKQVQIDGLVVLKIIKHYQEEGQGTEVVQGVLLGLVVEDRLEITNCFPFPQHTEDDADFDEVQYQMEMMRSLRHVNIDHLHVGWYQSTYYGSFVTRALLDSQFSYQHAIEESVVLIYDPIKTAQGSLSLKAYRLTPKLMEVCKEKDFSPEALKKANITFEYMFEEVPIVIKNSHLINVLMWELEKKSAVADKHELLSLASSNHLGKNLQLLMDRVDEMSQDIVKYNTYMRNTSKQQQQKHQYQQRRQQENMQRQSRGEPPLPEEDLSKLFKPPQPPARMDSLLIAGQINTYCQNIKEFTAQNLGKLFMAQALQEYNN
Summary of the method: as §1

FAM105A = target: T3, FAM105A (UniProt Q9NUU6)
T3 sequence (whole entry): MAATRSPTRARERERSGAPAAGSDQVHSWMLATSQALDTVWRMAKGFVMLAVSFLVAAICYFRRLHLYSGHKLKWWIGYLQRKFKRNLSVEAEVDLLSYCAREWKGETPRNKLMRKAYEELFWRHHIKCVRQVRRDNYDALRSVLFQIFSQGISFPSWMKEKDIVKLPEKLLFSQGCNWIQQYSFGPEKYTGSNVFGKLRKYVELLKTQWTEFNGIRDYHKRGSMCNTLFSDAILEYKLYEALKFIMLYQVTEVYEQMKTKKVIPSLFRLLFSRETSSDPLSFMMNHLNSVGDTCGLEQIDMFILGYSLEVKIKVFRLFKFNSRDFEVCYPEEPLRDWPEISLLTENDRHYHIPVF
Summary of the method: as §1

OTUB1 = OTUB1 (UniProt Q96FW1)
Chain of OTUB1 (Q96FW1 whole entry): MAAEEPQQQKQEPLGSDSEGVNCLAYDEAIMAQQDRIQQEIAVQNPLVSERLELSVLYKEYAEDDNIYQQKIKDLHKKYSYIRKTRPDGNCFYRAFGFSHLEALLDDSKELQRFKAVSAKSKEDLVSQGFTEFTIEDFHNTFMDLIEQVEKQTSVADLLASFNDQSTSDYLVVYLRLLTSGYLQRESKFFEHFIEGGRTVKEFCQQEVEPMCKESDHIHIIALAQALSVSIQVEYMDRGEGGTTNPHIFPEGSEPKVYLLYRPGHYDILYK
Summary of the method: as §1

OTUD4 = target: T4, OTUD4 (UniProt Q01804)
T4 sequence (whole entry): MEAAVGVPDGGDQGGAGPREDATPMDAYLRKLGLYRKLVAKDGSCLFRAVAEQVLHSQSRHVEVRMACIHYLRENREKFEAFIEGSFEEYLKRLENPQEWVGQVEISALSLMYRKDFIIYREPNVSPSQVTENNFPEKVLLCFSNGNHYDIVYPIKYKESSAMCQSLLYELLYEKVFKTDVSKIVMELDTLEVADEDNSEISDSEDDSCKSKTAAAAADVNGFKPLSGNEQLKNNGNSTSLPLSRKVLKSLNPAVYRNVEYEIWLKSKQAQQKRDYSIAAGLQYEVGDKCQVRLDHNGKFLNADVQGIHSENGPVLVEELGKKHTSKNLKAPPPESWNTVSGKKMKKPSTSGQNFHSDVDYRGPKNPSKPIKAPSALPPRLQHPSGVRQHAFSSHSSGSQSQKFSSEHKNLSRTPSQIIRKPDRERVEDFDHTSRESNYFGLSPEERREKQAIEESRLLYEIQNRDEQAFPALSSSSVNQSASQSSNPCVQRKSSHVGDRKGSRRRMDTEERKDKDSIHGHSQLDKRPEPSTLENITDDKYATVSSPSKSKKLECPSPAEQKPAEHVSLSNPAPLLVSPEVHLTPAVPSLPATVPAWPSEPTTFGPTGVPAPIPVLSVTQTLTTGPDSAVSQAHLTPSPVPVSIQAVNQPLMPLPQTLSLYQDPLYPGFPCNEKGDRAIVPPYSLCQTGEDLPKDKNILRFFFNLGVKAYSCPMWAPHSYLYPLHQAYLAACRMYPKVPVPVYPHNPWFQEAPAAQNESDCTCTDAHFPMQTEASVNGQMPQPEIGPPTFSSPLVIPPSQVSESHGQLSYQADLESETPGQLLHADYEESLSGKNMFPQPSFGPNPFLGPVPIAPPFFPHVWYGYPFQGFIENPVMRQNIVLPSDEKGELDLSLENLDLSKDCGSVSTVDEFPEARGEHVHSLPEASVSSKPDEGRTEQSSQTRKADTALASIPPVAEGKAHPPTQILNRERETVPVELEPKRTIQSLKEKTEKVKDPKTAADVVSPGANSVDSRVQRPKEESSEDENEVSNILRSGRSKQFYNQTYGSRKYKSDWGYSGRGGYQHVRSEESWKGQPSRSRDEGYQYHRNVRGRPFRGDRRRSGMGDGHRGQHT
Summary of the method: as §1

OTUD5 = target: T5, OTUD5 (UniProt Q96G74)
T5 sequence (whole entry): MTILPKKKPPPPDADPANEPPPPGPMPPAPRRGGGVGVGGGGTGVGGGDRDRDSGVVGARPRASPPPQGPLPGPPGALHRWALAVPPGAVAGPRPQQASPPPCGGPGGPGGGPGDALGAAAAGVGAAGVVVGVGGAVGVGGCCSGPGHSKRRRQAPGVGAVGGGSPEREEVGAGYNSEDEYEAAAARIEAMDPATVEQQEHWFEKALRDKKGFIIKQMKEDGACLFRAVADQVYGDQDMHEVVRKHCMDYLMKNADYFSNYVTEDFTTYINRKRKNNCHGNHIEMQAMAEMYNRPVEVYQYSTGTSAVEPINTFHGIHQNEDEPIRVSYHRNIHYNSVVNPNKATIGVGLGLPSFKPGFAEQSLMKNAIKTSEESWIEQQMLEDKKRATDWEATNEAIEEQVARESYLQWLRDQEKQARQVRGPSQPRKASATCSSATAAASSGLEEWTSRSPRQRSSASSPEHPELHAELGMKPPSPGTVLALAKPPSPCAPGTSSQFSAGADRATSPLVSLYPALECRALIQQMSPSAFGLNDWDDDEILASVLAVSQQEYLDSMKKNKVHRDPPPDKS
Summary of the method: as §1

Measured: log2 ratio of Biotin-Ahx-Ub-VS probe labelling

O=C(CCl)N1CCC(OCc2ccccc2F)CC1
inactive: ALG13 -0.0579 | ATXN3 -0.708 | BAP1 -0.64 | EIF3F -0.319 | EIF3H -0.284 | FAM105A -0.178 | OTUB1 -0.00851 | OTUD4 -0.169 | OTUD5 -0.0801
